Reference: PubChem BioAssay (Tox21)
Where “and” joins values, the source holds several entries; their conditions need not be identical. Equal entries are not always repeated. Inconclusive results are not listed. A call without a number means that no potency is given here. Some structures have more than one record in an assay (separate samples or runs), and their calls can disagree. Calls of active or inactive are those of the source. Calls come from the whole dose curve; as a rule, active = well fitted inhibition curve with a large enough effect in the signal ratio in the repeat runs (not every such curve was filed as active); inconclusive = weak or mixed curves; inactive = flat fitted curve, though single readings scatter; the % refers to the signal ratio.

molecular target: Progesterone receptor (Homo sapiens) (UniProt P06401); assay: qHTS assay to identify small molecule antagonists of the progesterone receptor (PR) signaling pathway (AID 1346795); conditions: PR-UAS-bla HEK293T, beta-lactamase FRET ratio, 16 h; series mostly up to 92.4 µM
Sequence (P06401 whole entry, looked up): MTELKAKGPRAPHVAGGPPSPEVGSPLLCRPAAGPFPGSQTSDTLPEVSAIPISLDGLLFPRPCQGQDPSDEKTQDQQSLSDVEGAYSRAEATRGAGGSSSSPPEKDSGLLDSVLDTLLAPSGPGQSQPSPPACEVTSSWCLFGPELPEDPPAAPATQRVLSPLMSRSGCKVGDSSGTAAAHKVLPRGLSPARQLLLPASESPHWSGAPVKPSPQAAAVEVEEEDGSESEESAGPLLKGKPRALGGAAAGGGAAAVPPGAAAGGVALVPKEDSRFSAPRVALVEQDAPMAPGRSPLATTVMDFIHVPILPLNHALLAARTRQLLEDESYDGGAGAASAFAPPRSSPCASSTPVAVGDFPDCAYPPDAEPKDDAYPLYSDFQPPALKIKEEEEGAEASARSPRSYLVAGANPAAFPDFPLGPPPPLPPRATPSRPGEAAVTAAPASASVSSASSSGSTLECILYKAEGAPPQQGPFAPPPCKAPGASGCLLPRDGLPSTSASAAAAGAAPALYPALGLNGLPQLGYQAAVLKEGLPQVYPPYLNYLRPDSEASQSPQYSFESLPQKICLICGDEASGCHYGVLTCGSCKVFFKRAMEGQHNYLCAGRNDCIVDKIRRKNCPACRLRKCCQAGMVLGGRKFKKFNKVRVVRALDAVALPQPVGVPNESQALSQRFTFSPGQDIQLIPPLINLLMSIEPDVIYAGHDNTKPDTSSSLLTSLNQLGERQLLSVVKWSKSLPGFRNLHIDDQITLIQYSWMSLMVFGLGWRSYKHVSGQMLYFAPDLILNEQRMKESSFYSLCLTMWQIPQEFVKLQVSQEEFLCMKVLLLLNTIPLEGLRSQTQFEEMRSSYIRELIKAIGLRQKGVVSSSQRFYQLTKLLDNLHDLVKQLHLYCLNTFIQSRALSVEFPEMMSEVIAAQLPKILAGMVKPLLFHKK
Excerpt: National Center for Advancing Translational Sciences [NCATS]
NIH Chemical Genomics Center [NCGC]
U.S. Environmental Protection Agency [EPA]
National Institutes of Environmental Health Sciences [NIEHS]
National Toxicology Program [NTP]
U.S. Food and Drug Administration [FDA]
Progesterone receptor (PR), a nuclear hormone receptor, plays an important role in development, metabolic homeostasis and reproduction. […] Endocrine disrupting chemicals (EDCs) and their interactions with steroid hormone receptors like PR causes disruption of normal endocrine function. To identify the compounds that inhibit PR signaling, a PR-UAS-bla GripTite cell line i.e. PR-UAS-bla HEK293T (Invitrogen, Carlsbad, CA, USA) containing a beta-lactamase reporter gene under the control of an Upstream Activator Sequence (UAS) was used to screen Tox21 10K compound library.
Tox21 Assay Protocol Summary:
PR-UAS-bla HEK293T cells were dispensed at 3,000 cells/4 uL of assay medium containing 2% charcoal stripped FBS per well into black wall/clear-bottom 1536-well plates using a Multidrop Combi (ThermoFisher Scientific, Waltham, MA) dispenser. After the assay plates were incubated at a 37C and 5% CO2 for 6 hr, 23 nL of compounds dissolved in DMSO, positive controls or DMSO only was transferred to the assay plate by a Pintool station (Kalypsys, San Diego, CA), followed by addition of 1 uL (1nM as final concentration) of Promegestone (R5020) in assay medium using a BioRAPTR FRD (Flying Reagent Dispenser, Aurora Discovery, San Diego, CA). The plates were incubated at 37C and 5% CO2 for 16 hr. Then 1 uL of LiveBLAzer B/G FRET substrate was added using a FRD. After the plates were incubated at room temperature for 2 hours, fluorescence intensity was measured by an Envision plate reader (PerkinElmer, Shelton, CT).
Potency is the fitted concentration of half-maximal effect.

| Structure (SMILES) | Potency |
| --- | --- |
| Cc1cc(Cl)ccc1N=CN(C)C | inactive |
| Clc1ccc(C(Cl)(Cl)Cl)cc1 | inactive |
| O=C1Nc2ccc(Cl)cc2C(c2ccccc2)=NC1O (stereo not given) | inactive |
| COP(=S)(OC)Oc1ccc(Sc2ccc(OP(=S)(OC)OC)cc2)cc1 | 54.5 µM (active) and inactive |
| NN=C(N)N | inactive |
| CC(C)Nc1ccc(Nc2ccccc2)cc1 | 30.5 µM (active) and 27.3 µM (active) |
| CCCCCCCCCCCCCl | inactive |
| COP(=O)(NC(C)=O)SC (stereo not given) | inactive |
| CCCCOCC1CO1 (stereo not given) | inactive |
| C[C@]12CC[C@H]3[C@@H](CCC4=CC(=O)CC[C@@H]43)[C@@H]1CC[C@@H]2O | inactive |
| Cn1c(-c2ccccc2)cc(-c2ccccc2)[n+]1C | inactive |
| ClC(Cl)=C(Cl)C(Cl)=C(Cl)Cl | inactive |
| CCC[CH2][Sn]([Cl])([Cl])[CH2]CCC | 0.196 µM (active) |
| COP(=S)(OC)Oc1ccc(S(=O)(=O)N(C)C)cc1 | inactive |
| CC[n+]1c(-c2ccccc2)c2cc(N)ccc2c2ccc(N)cc21 | 38.4 µM (active) |
| CC(C)(c1ccccc1)c1ccc(O)cc1 | 7.63 µM (active) and 9.69 µM (active) |
| Nc1ccc2ccccc2c1 | inactive |
| CCOC(=O)c1ccccc1N | inactive |
| Clc1cccc(Cl)c1 | inactive |
| CC(C)(O)C#N | inactive |

| Structure (SMILES) | Potency |
| --- | --- |
| S=c1[nH]c2ccccc2[nH]1 | 30.7 µM (active) |
| O=NN(c1ccccc1)c1ccccc1 | inactive |
| O=C1C(Cl)=C(Cl)C(=O)c2ccccc21 | 48.6 µM (active) |
| O=[N+]([O-])c1ccc(Cl)c([N+](=O)[O-])c1 | 24.3 µM (active) |
| C=CC(Cl)CCl (stereo not given) | inactive |
| CCC/C=N/O | inactive |
| CC1(C)C(C(=O)OC(C#N)c2cccc(Oc3ccccc3)c2)C1(C)C (stereo not given) | 24.5 µM (active) |
| [CH3][Sn]([Cl])([Cl])[Cl] | inactive |
| Clc1ccccc1-c1nnc(-c2ccccc2Cl)nn1 | inactive |
| CNC(=O)CSP(=S)(OC)OC | inactive |
| O=C(O)c1nn(Cc2ccc(Cl)cc2Cl)c2ccccc12 | inactive |
| CCCCC(C#N)(Cn1cncn1)c1ccc(Cl)cc1 (stereo not given) | 30.5 µM (active) |
| CCOS(=O)(=O)OCC | inactive |
| CCC1(c2ccc(N)cc2)CCC(=O)NC1=O (stereo not given) | inactive |
| Cl | inactive |
| O=C(O)CF | inactive |
| CCCCSP(=O)(SCCCC)SCCCC | 23.8 µM (active) and 24.3 µM (active) |
| Oc1ccc(Cl)cc1Cc1ccccc1 | 7.7 µM (active) and 10.6 µM (active) |
| OC(c1ccc(Cl)cc1)(c1cncnc1)c1ccccc1Cl (stereo not given) | 13.7 µM (active) |
| NC(=O)CN1CCCC1=O | inactive |
